For 30 compounds, outcome results are on record in PubChem BioAssay (EPA / NIEHS).

Records with an inconclusive call do not appear. Activity calls are given as the source filed them. The calls were made as follows: active = hit-call score of the fitted dose curve at least 0.9, where 1 is the maximum; inconclusive = response in the unintended direction; inactive = score below 0.9.

One experiment is described as follows: ATG_M_06_TRANS: Attagene TRANS-FACTORIAL HepG2 Assay for M06 Transcription Factor (Internal Marker) (AID 2282983).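 Also: reporter transcript level by RT-PCR then capillary electrophoresis fluorescence.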 The note with it: HepG2 Attagene TRANS M06 internal marker reporter. Put shortly: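 HepG2 cells transiently transfected with multiplexed GAL4-UAS reporter transcription units; after 24 h compound exposure, reporter mRNA measured by RT-PCR, FAM-labelled primer extension, HpaI digestion and capillary electrophoresis. Gain-of-signal fitted versus DMSO baseline; background control readout.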
For `CCCCOC(=O)C(C)OC(=O)CCC` (stereo not given), the result was inactive.
Still for that read-out and setting: next, `C/C=C(\C)C(=O)OC/C=C(\C)CCC=C(C)C`: “inactive”; `CC(C)N(c1ccccc1)C(C)C`: “inactive”.
On to `OCCCO`, for which the outcome was inactive.
Same read-out and setting: next, `Nc1ccc(N)c([N+](=O)[O-])c1`: “inactive”.
Regarding `COc1ccc(OC)cc1`, the compound was called inactive.
On the same count and under the same terms, next, `C[C@H](CCC(=O)O)[C@H]1CC[C@H]2[C@@H]3CC[C@@H]4C[C@H](O)CC[C@]4(C)[C@H]3CC[C@]12C`: “inactive”; `N=C1N=C(N)c2ccccc21`: “inactive”; `CC(=O)c1ccc(C)cc1`: “inactive”.
On the same count and under the same terms, next, `CCOC(=O)CC(C)C`: “inactive”.
On the same count and under the same terms, next, `CC1COC(=O)O1` (stereo not given): “inactive”; `CC/C=C\C#N`: “inactive”.
Turning to `CCCCCCC(C)O` (stereo not given), the call was inactive.
On the same count and under the same terms, next, `CC(C)(C)c1cccc(O)c1`: “inactive”.
Same read-out and setting: next, `CC(C)(O)C(=O)c1ccc(OCCO)cc1`: “inactive”.
In the case of `CCCCCCCCOC(=O)c1ccc(O)cc1`, the result was inactive.
The same measure, in the same setting: the value for `NC(=O)c1cnccn1` was “inactive”.
As to `CCCCCCCCCCCCN1CCOCC1`, the compound was classed as inactive.
In the case of `O=C(c1ccc(OCCN2CCCCC2)cc1)c1c(-c2ccc(O)cc2)sc2cc(O)ccc12`, the compound was called inactive.
On the same count and under the same terms, next, `NC(N)=S`: “inactive”.

The nature of a further experiment: ATG_M_32_TRANS: Attagene TRANS-FACTORIAL HepG2 Assay for M32 Transcription Factor (Internal Marker) (AID 2282984). The note with it: HepG2 Attagene TRANS M32 internal marker reporter. In short, it runs like this:
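HepG2 cells transiently transfected with GAL4-UAS reporter units, dosed for 24 hours. Reporter mRNA quantified by RT-PCR, 6-FAM labelling, HpaI digestion and capillary electrophoresis; internal-marker signal fitted upward relative to DMSO.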
For the compound `CC(=N[Si](C)(C)C)O[Si](C)(C)C`, the compound was classed as inactive.
The same measure, in the same setting: next, `C/C=C(\C)C(=O)OC/C=C(\C)CCC=C(C)C`: “inactive”.
Same read-out and setting: the value for `OCCCO` was “inactive”; that for `Nc1ccc(N)c([N+](=O)[O-])c1` was “inactive”.
The same measure, in the same setting: the value for `C[C@H](CCC(=O)O)[C@H]1CC[C@H]2[C@@H]3CC[C@@H]4C[C@H](O)CC[C@]4(C)[C@H]3CC[C@]12C` was “inactive”; that for `CC(C)COC(=O)c1ccccc1O` was “inactive”; that for `O=C(OCc1ccccc1)c1ccccc1O` was “inactive”.
For `CC(=O)CCC(=O)O`, the compound was called inactive.
Same read-out and setting: next, `CC1=CC(O)CC(C)(C)C1` (stereo not given): “inactive”.
On the same count and under the same terms, next, `CCCC[N+](C)(CCCC)CCCC`: “inactive”.
For the compound `N=C1N=C(N)c2ccccc21`, the call was inactive.
On to `[Cu+]`, for which the call was inactive.
The same measure, in the same setting: the value for `CC(=O)c1ccc(C)cc1` was “inactive”; that for `C1=COCCC1` was “inactive”; that for `CC(C)(C)c1cc(CCC(=O)OCCSCCOC(=O)CCc2cc(C(C)(C)C)c(O)c(C(C)(C)C)c2)cc(C(C)(C)C)c1O` was “inactive”.
Still for that read-out and setting: the value for `CC/C=C\C#N` was “inactive”.
On the same count and under the same terms, the value for `CCCCCCCCOC(=O)c1ccc(O)cc1` was “inactive”; that for `O=C(c1ccc(OCCN2CCCCC2)cc1)c1c(-c2ccc(O)cc2)sc2cc(O)ccc12` was “inactive”; that for `CC/C(=C(\c1ccccc1)c1ccc(OCCN(C)C)cc1)c1ccccc1` was “inactive”.
As to `NC(N)=S`, the compound was called inactive.
